Screens (PubChem)
Most compounds without a hit are left out; they make up all but 2.8% or so of the library.
SENP6 block – SENP6 protease inhibitors, primary screen, biochemical, luminescence, uHTS; Recombinant SENP6 catalytic domain, aminoluciferin luminescence; inhibition, % at 10 µM; hit rate 1.8% among 330,000;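 active means inhibition above about 50% at the single tested dose, limit read from the data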
Target sequence (Q9GZR1 628-1112 limits assumed): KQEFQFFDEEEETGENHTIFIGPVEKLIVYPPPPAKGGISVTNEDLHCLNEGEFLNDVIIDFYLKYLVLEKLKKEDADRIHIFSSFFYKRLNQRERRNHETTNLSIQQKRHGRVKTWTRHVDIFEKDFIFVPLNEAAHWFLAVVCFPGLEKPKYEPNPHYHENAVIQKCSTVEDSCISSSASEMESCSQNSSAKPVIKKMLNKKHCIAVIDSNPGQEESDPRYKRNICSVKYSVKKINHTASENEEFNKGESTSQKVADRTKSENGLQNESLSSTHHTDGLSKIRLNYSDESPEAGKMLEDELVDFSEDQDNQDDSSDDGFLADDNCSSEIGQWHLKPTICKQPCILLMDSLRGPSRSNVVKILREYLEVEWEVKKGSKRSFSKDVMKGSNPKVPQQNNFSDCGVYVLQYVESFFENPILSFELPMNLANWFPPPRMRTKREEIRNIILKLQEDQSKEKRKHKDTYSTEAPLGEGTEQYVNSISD
SENP8 block-1 – human SENP8 protease inhibitors, primary screen, biochemical, fluorescence, Nedd8 protein substrate, uHTS; Sentrin-specific protease 8 (Homo sapiens), Q96LD8; recombinant SENP8; inhibition, % at 20 µM; hit rate 0.64% among 360,000; AID 602440, 2012; in the data active means inhibition mostly above about 40%, no sharp cut-off; inactive means mostly below about 27%
SENP7 inh – SENP7 protease inhibitors, primary screen, biochemical, luminescence, uHTS | AID 434973, 2010 | recombinant SENP7, Z-RLRGG-aminoluciferin luminescence, 40 min | hit rate 1.5% among 330,000 | inhibition, % at 5 µM;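 active means inhibition above about 50% at the single test dose, limit read from the data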
Platelet DG rel – inhibitors of platelet dense granule secretion, primary screen, cell-based, MLPCN, human platelets; human platelet-rich plasma, SFLLRN dense granule ATP release, luminescence; inhibition, %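 (compounds screened at 7.5 µM in platelet-rich plasma)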; hit rate 0.22% among 300,000; AID 1663, 2009;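 active means mean replicate score, as percent of positive control, at or above 50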
HSP90 refold inh – HSP90 inhibitors, primary screen, cell lysate, luminescence; Heat shock protein HSP 90 (rabbit reticulocyte lysate; luciferase refolding); Rabbit reticulocyte lysate, luciferase refolding luminescence, 3 h; inhibition, % at 5.6 µM; hit rate 0.91% among 290,000;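 active means inhibition above the screen-wide mean plus 3 SD, computed separately per campaign, cut at about 16% in these data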;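 further: inhibitors lower the luminescence because luciferase stays unfolded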
SENP8 block-2 – SENP8 protease inhibitors, primary screen, biochemical, luminescence. Sentrin-specific protease 8 (Homo sapiens), Q96LD8. purified SENP8, Z-RLRGG-aminoluciferin cleavage. inhibition, % at 10 µM. hit rate 1.2% among 330,000. AID 2540, 2010; in the data active means inhibition above about 50%
HSP90 confirm – HSP90 inhibitors, confirmation, cell lysate, luminescence; shares compounds with HSP90 refold inh; rabbit reticulocyte lysate, luciferase refolding luminescence, 3 h; inhibition, % at 5.9 µM; hit rate 64% among 2,300; in the data active means inhibition above about 18%
FLuc counter – firefly luciferase inhibitors, HSP90 counter-screen, confirmation, artefact control for HSP90 inhibitor project, biochemical, luminescence, triplicate; hit rate 48% among 2,300; inhibition, % at 5.9 µM; shares compounds with HSP90 refold inh; purified native firefly luciferase;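 active means inhibition above the mean inhibition of all tested sample wells plus 3 SD, cut at about 10% in these data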
Hits are given with their value; i = inactive; nt = no result shown.

SMILES	SENP6 block	SENP8 block-1	SENP7 inh	Platelet DG rel	HSP90 refold inh	SENP8 block-2	HSP90 confirm	FLuc counter
O=C(/C=C/c1c(F)cccc1Cl)c1ccc(O)cc1	i	i	i	i	24	i	i	i
CN1C(=O)C2(C(C#N)=C(N)N(c3ccc(Cl)cc3)C3=C2C(=O)CC(C)(C)C3)c2ccccc21 (stereo unspecified)	i	i	i	i	37	i	i	i
CCN(CC)c1nc(Oc2ccc(C(=O)OC)cc2)nc(N2CCOCC2)n1	i	i	i	i	i	i	nt	nt
O=C(CCc1ccccc1)Nc1cc(S(=O)(=O)N2CCOCC2)ccc1N1CCCC1	i	i	i	nt	nt	i	nt	nt
COc1ccccc1Nc1nc(-c2sc(NC(=O)c3ccccc3)nc2C)cs1	i	i	i	i	47.2	i	24.1	i
CCOc1ccc(Nc2ncnc3c2cnn3Cc2ccccc2)cc1	i	i	i	i	23	i	i	i
Brc1ccc(C2Nc3cccc4cccc(c34)N2)cc1	nt	i	nt	nt	nt	nt	nt	nt
O=C(O)c1ccc2noc(-c3ccccc3)c2c1	i	i	i	i	41	i	i	i
O=C(O)c1ccc(N/N=C/c2ccc(-c3ccc(Cl)cc3Cl)o2)cc1	i	i	i	i	55.7	i	i	i
COc1cccc(C(NC(C)=O)c2nc(-c3cccc(C(=O)O)c3)cs2)c1 (stereo unspecified)	nt	i	nt	nt	nt	nt	nt	nt
CCOC(=O)c1sc(NC(=O)c2ccc(=O)[nH]c2)nc1C	i	i	i	i	i	i	nt	nt
Cc1ccc(/C=C/C(=O)O)cc1S(=O)(=O)NCc1ccco1	i	i	i	i	i	i	nt	nt
Clc1cccc(-c2ccc(CNCCCN3CCOCC3)o2)c1	i	i	i	i	27	i	i	i
O=C(Nc1cccc(F)c1)c1ccc(Br)o1	i	i	i	i	i	i	nt	nt
CCN(CC)c1ccc(C2Nc3cccc4cccc(c34)N2)cc1	i	i	i	i	57.0	i	i	i
CS(=O)(=O)N1N=C(c2ccc(Br)cc2)CC1c1ccc2c(c1)OCO2 (stereo unspecified)	i	i	i	i	i	i	nt	nt
O=C(CNC(=O)Cc1ccc(Cl)cc1)NCC(=O)N1CCCCC1	i	i	i	i	23	i	i	i
C[n+]1c(/C=C/c2ccc3c(c2)OCO3)ccc2ccccc21	i	i	i	i	32	i	54	55
CN(C(=O)CSc1nnc(-c2ccccc2)o1)c1c(N)n(Cc2ccccc2)c(=O)[nH]c1=O	i	i	i	i	19	i	i	i
CC(=O)N1N=C(c2ccc(C)cc2)OC1c1ccc(Br)cc1 (stereo unspecified)	i	i	i	i	i	i	nt	nt
C=C(C)CNC(=S)Nc1cccc2cnccc12	i	i	i	i	i	i	nt	nt
Cc1ccc2c(c1)N(CC(=O)Nc1ccccc1F)C(=O)CO2	i	i	i	i	22	i	i	i
O=S(=O)(c1cc(Cl)ccc1Cl)N1CCN(c2ccccn2)CC1	i	i	i	i	i	i	nt	nt
COc1ccc(NC(=O)COc2cccc(-n3cnnn3)c2)cc1	i	i	i	i	i	i	nt	nt
COc1ccc(-c2noc(C3CCCN(C(=O)Nc4ccccc4)C3)n2)cc1 (stereo unspecified)	i	i	i	i	19	i	i	i
SMILES	SENP6 block	SENP8 block-1	SENP7 inh	Platelet DG rel	HSP90 refold inh	SENP8 block-2	HSP90 confirm	FLuc counter
O=C(CSc1ccc(-c2nc3ccccc3[nH]2)cn1)Nc1ccc2c(c1)OCCO2	i	i	i	i	i	i	nt	nt
CSc1ccccc1-c1nnc(-c2ccc(Cl)cc2Cl)o1	i	i	i	i	i	i	nt	nt
CN(C)CCNc1ncnc2c1cnn2-c1ccc(Cl)cc1	i	i	i	i	i	i	nt	nt
Cc1cc(Br)ccc1NC(=O)CN(C)C(=O)c1ccc2ccccc2n1	i	i	i	nt	nt	i	nt	nt
CCn1nc(C)c(CNC(=O)c2cc(COc3ccc(F)cc3Cl)on2)c1C	i	i	i	i	i	i	nt	nt
Cc1ccc2nc(SCC3CCCCO3)[nH]c2c1 (stereo unspecified)	i	i	i	i	30	i	64	61
COC(=O)c1cn[nH]c1NC(=S)Nc1ccc(C)cc1Cl	i	i	i	i	36	i	41	41
C[C@H](CO)N1C[C@H](C)[C@H](CN(C)C(=O)c2ccccc2F)Oc2ncc(Br)cc2C1=O	nt	i	nt	nt	nt	nt	nt	nt
CCCOc1ccc(C2Nc3cccc4cccc(c34)N2)cc1	i	i	i	i	38.9	i	18.4	i
COc1ccc(C(O)Cn2cc([N+](=O)[O-])nc2C)cc1 (stereo unspecified)	i	i	i	i	i	i	nt	nt
COc1cccc(/C=N/Nc2ncccc2[N+](=O)[O-])c1OC	99	i	98	82	67	95	77	70
Cc1nn(-c2ccc(C(=O)O)cc2)c(N)c1-c1ccccc1	i	i	i	i	21	i	48	i
O=C(O)c1ccc2nc(-c3ccccc3)c(-c3ccccc3)nc2c1	i	i	i	i	42	i	51	37
CN(C)c1ccc(C(=S)Nc2ccccc2)cc1	i	i	i	i	57	i	65	i
CC(=O)c1ccc(NC(=O)c2cc3ccccc3o2)cc1	i	i	i	i	i	i	nt	nt
O=C(Nc1ccc(S(=O)(=O)NCCc2ccccc2)cc1)c1ccco1	i	i	i	i	26	i	i	i
COc1ccc(C(=O)c2coc3ccc(O)c(CN(C)C)c23)cc1	i	i	i	i	35	i	i	i
COc1ccc(-c2noc(C3CCCN(C(=O)Nc4ccccc4F)C3)n2)cc1 (stereo unspecified)	i	i	i	i	27	i	i	i
CC(C)(C)n1ncc2c(=O)n(CC(=O)NCc3ccccc3)cnc21	i	i	i	i	21	i	37	34
COc1ccccc1NC1=C(NC(C)=O)C(=O)c2ccccc2C1=O	nt	i	nt	i	i	nt	nt	nt
COc1ccc(S(=O)(=O)N2CCN=C2SCc2cccc(F)c2)cc1	i	i	i	i	i	i	nt	nt
Cc1ccc(Cl)cc1Nc1nc(-c2sc(NC(=O)c3ccccc3)nc2C)cs1	50.9	nt	i	i	57.3	i	46.4	i
